# Hits are enriched below; roughly 18% of the tested compounds scored in any of these assays.
# RORg inh: qHTS for inhibitors of ROR gamma transcriptional activity; Nuclear receptor ROR-gamma (Mus musculus), P51450; AID 2551, 2010; Potency, µM (titrated, usually from 53.6 µM), without a hit: top-dose activity change, negative = inhibition, hits mostly inhibitors; 310,000 compounds, 5.4% hits; Drosophila S2 Gal4-RORgamma UAS-luciferase reporter, 20 h; note: potency is the fitted concentration of half-maximal effect; nearly all actives have a fitted effect of over 60% in size
# Target sequence (P51450 whole entry, looked up, the tested form may be a part): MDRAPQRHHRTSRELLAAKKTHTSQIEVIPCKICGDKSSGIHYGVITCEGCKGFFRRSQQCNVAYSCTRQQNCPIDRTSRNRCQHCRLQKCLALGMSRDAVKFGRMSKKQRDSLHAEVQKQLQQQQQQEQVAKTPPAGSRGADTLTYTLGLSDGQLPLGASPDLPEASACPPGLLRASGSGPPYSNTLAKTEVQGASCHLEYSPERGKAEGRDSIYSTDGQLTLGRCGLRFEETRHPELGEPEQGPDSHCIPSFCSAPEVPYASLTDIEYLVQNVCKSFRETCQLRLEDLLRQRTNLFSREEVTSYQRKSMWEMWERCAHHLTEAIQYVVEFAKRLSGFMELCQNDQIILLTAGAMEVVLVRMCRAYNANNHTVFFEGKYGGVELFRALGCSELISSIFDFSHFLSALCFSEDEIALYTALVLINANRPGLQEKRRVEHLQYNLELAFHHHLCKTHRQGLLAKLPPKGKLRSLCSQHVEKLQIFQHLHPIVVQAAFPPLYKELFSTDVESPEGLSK
#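 ROR gamma transcriptional activity was tracked as Gal4-UAS luciferase output in stably transfected Drosophila Schneider cells, with compound added 1 hr before 700 uM copper sulfate induction and a 20 hr ambient-temperature incubation.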
# TDP1 cell noCPT: qHTS for Inhibitors of human tyrosyl-DNA phosphodiesterase 1 (TDP1): qHTS in cells in absence of CPT; DT40 Tdp1-/- hTDP1 cells, no CPT, ATP luminescence, 48 h; Potency, µM (titrated, usually from 46.2 µM), for inactives: at the highest dose activity change, negative = growth inhibition, most hits filed as inhibitors; 420,000 compounds, 15% hits; AID 686978, 2013; note: potency is the fitted concentration of half-maximal effect; nearly all actives have a fitted effect of over 55% in size
#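 Compound effects on proliferation are scored in DT40 Tdp1-/-;hTDP1 cells in the absence of CPT. ATP levels (CellTiter-Glo luminescence) are recorded after a ≥48 hr, 37 °C incubation.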
# IL-1B inflam inh: qHTS for Inhibitors of Inflammasome Signaling: IL-1-beta AlphaLISA Primary Screen; THP-1 LPS/ATP IL-1B secretion, AlphaLISA, 16 h; hits give low values; activity change, % at 57.5 µM; 360,000 compounds, 4.7% hits; in the data active = activity change below about -50%; inconclusive = mostly about -30% to -49%
#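 Secreted IL-1B measured by AlphaLISA bead assay after 16 h compound exposure of THP-1 cells; compounds (final up to 57.5 uM) added 1 h before LPS (250 ng/mL) and ATP (1.25 mM) stimulation; lower signal means less secretion.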
# LDHA block: qHTS assay for inhibitors of human lactate dehydrogenase | AID 1347041, 2019 | activity change, % (values are at about 110 or 230 µM) | 480,000 compounds, 0.15% hits | L-lactate dehydrogenase A chain (Homo sapiens), P00338 | purified LDHA, NADH/diaphorase-resazurin fluorescence; hits give low values; in the data active = activity change below about -30%; inconclusive = mostly about -25% to -30%;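 note: plate controls were DMSO wells for no effect and wells without enzyme for full effect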
#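 Human LDH5 (2 nM) was incubated with 0.06 mM NADH and 0.2 mM pyruvate for 5 min at room temperature in Tris pH 7.4. Remaining NADH was coupled through diaphorase/resazurin, and resorufin fluorescence was read at 0 and 20 min.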
# TDP1 cell CPT: qHTS for Inhibitors of human tyrosyl-DNA phosphodiesterase 1 (TDP1): qHTS in cells in presence of CPT; Potency, µM (top dose mostly 46.2 µM), without a hit: at the highest dose activity change, negative = growth inhibition, hits mostly inhibitors; 420,000 compounds, 12% hits; chicken DT40 Tdp1-/-;hTDP1 cells + 20 nM CPT, ATP luminescence, 48 h; note: potency is the fitted concentration of half-maximal effect; nearly all actives have a fitted effect of over 55% in size
#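 Cell growth measured by CellTiter-Glo luminescence after a minimum 48 h, 37 C compound exposure with 20 nM CPT in Tdp1-knockout DT40 cells stably expressing hTDP1, seeded 400/well; qHTS titration format.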
# Gal4-VP16 FLuc: VP16 counterscreen qHTS for inhibitors of ROR gamma transcriptional activity | Drosophila S2 Gal4-VP16 UAS-luciferase, luminescence, 20 h | Potency, µM (doses to about 53.6 µM), for inactives: top-dose activity, negative = inhibition, most hits filed as inhibitors | 310,000 compounds, 3.5% hits | AID 2546, 2010;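 note: Gal4-VP16 expression switched on by copper sulfate through the metallothionein promoter; potency is the fitted concentration of half-maximal effect; nearly all actives have a fitted effect of over 50% in size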
# Numbers without * were called inactive; i = inactive; u = inconclusive; x = no result given; [ ] = dose if it differs, or a comment. Unless noted, calls come from the whole dose curve; as a rule, active = well fitted curve in the direction sought with a large enough effect; inconclusive = small, poorly fitted or top-dose-only effect, or another doubt; inactive = no such curve, though single readings can be large; an effect the other way counts as inactive or inconclusive. Unless noted, % is set by controls: 0 for no effect and ±100 for the full control effect.
SMILES,RORg inh,TDP1 cell noCPT,IL-1B inflam inh,LDHA block,TDP1 cell CPT,Gal4-VP16 FLuc
CC(C)N(Cc1cnn(C)c1)S(=O)(=O)c1ccc(Cl)cc1,x,x,x,4.2,x,x
O=C(NNC(=O)c1ccc(NC(=O)c2ccccc2)cc1)c1ccc(F)cc1,-34.1%,10.5%,0.5,-3.8,29.8%,-3.3%
CSc1nsc(N/N=C/c2ccc3c(c2)OCO3)c1C#N,19.0%,1.9%,3.9,-1.6,-8.0%,-13.8%
COc1ccc(/C(C)=N/Nc2nccnc2Cl)cc1,x,-9.5%,-51.6*,-3.8,-16.0%,x
O=C(CSc1nnc(C2CC2)n1Cc1ccccc1)c1ccccc1F,x,x,x,-4.4,x,x
CCOC(=O)/C(=N\Nc1ncnc2ccccc12)c1ccc(OC)cc1,7.08µM*,-6.8%,21.1,-6.7,-5.9%,14.1µM*
CC1(c2ccc(Cl)cc2)NC(=S)N2C1NC(=S)N2c1ccccc1 (stereo unspecified),-18.5%,-29.0%,u,-4.6,-10.9%,-0.7%
CC(C)(C)c1ccc(-c2cc3ccccn3c2)cc1,x,x,x,-21.9,x,x
Cn1c(-c2ccccc2)c(C=O)c2ccccc21,36.9%,-26.8%,-2.4,-17.3,-24.3%,-11.9%
Cc1ccc(S(=O)(=O)c2nnn3c2nc(N2CCC(C(N)=O)CC2)c2ccccc23)cc1,-0.3%,17.5%,u,-8.0,-1.4%,0.4%
COc1cc2c(cc1OC)CN(C1CCCN(Cc3cc(Cl)ccc3O)C1)CC2 (stereo unspecified),2.6%,u,-0.2,-1.1,16.4µM*,-5.7%
CCOC(=O)C1=C(C)NC(C)=C(C(=O)OCC)C1c1cc2ccc(C)cc2[nH]c1=O,-1.8%,u,51.1,-5.7,23.1µM*,-5.5%
O=C(NC1CCCC1)C(Cc1ccccc1)NS(=O)(=O)c1ccc(Br)s1 (stereo unspecified),x,x,x,8.1,x,x
Cc1nc2nc(N(Cc3cccc(C#N)c3)S(=O)(=O)c3ccccc3)nn2c(C)c1Cl,x,x,x,2.8,x,x
CC(Oc1ccc(Cl)cc1)C(=O)Nc1ccc(N2CCN(C)CC2)nc1 (stereo unspecified),x,x,x,-12.1,x,x
O=C(NCc1cccnc1)C(=O)Nc1nc(C23CC4CC(CC(C4)C2)C3)cs1,u,16.4µM*,16.0,6.5,u,-3.0%
CCn1c(=O)c(CCC(=O)N2CCN(c3ccccn3)CC2)c(C)c2c(C)nn(-c3cccc(C)c3)c21,14.0%,u,10.0,1.9,14.6µM*,0.0%
Cn1nc(C(C)(C)C)cc1C(=O)N1CCCCC1c1cc(C(=O)Nc2cccc(C#N)c2)no1 (stereo unspecified),x,16.4µM*,7.2,-5.3,20.6µM*,x
CCOC(=O)c1cc2c(C)n(-c3ccc(OCC)cc3)c(C)c2cc(C(=O)OCC)c1=O,0.5%,16.4µM*,6.1,12.3,u,-11.0%
CN(C)CCCNC(=O)CNc1nc(Cl)nc2nc[nH]c12,x,x,x,1.9,x,x
CC(C)NC(=O)CSc1ncc(-c2ccc(F)cc2)o1,x,x,x,-6.9,x,x
CC1CCCCC1NC(=O)CCCCCn1c(=S)[nH]c2ccccc2c1=O (stereo unspecified),15.8µM*,u,1.9,-3.0,u,6.5%
CC(C)c1cc(C(=O)N2CCCC(N3CCN(c4ccc(F)cc4)CC3)C2)n(C)n1 (stereo unspecified),19.4%,u,16.8,-5.7,16.4µM*,4.1%
Cc1ccccc1NC(=S)N(Cc1ccco1)C(C)c1ccccn1 (stereo unspecified),12.6µM*,u,4.9,-3.9,-13.5%,u
CC(C)(C)c1ccc(NC(=O)C(=O)C2C(=O)Nc3ccccc32)cc1 (stereo unspecified),1.5%,13µM*,29.4,-0.9,u,-11.2%
SMILES,RORg inh,TDP1 cell noCPT,IL-1B inflam inh,LDHA block,TDP1 cell CPT,Gal4-VP16 FLuc
CNC(=O)/C(C#N)=C/c1ccc(-c2nc3ccccc3s2)o1,-0.5%,u,x,-4.0,-3.8%,-1.2%
COc1ccc(C(CNC(=S)NCc2ccccc2)N2CCCC2)cc1 (stereo unspecified),u,-28.7%,-72.0*,-2.7,1.0%,-7.7%
Cc1ccc(S(=O)(=O)n2c(CN3CCCC(C)C3)nc3ccccc32)cc1 (stereo unspecified),-32.7%,-23.4%,-51.0*,-4.3,1.6%,-1.4%
Cc1ccc(C)c(NC(=S)NCc2cccn2C)c1,10µM*,x,x,x,x,11.2µM*
O=C(NCCc1ccc(Cl)cc1)c1c2c(nc3ccccc13)C(=O)N(C1CCCCC1)C2,x,14.6µM*,x,-3.4,14.6µM*,x
C[C@H]1CN=C(Nc2ccccc2)N1CCC1CCCC1,-25.0%,23.1µM*,-0.1,-6.6,u,5.5%
COc1c(Cl)cc(NCC(=O)NC(C)(C#N)C(C)C)cc1Cl (stereo unspecified),x,x,x,2.7,x,x
CC(=O)N1CCc2c(sc3c2c(=O)n(Cc2ccccc2)c(=O)n3Cc2cccc(Cl)c2)C1,x,u,x,0.0,u,x
Cc1cc(NC(=O)COc2ccccc2C)ccc1NC(=O)c1ccco1,16.5%,16.4µM*,-27.0,-13.9,23.1µM*,0.5%
Fc1cccc(Oc2ccc(CNc3ncccn3)cn2)c1,x,x,x,14.1,x,x
CC(C)Cc1nnc(NC(=O)CCC(=O)N2CCN(c3ccc(Cl)cc3)CC2)s1,24.7%,-16.5%,u,0.4,20.6µM*,-0.1%
O=C(Nc1nc(-c2ccco2)c(-c2ccco2)s1)C1CCC1,u,18.4µM*,u,1.1,14.6µM*,-12.2%
C=C1NC(=O)c2cc(CN(C)c3ccc(C(=O)N[C@@H](CCC(=O)O)C(=O)O)s3)ccc2N1,6.1%[10 µM],x,x,x,x,-9.1%

# Assay outcomes as filed in PubChem BioAssay.
